Read-out in assay [1]: Transforming growth factor beta 1 (TGFb1), TGFB1 (gene 7040)
Briefly: BSK_KF3CT_TGFb1: BioMAP Diversity Plus: KF3CT Assay for Transforming growth factor beta 1 (TGFb1) Biomarker Activity (AID 2283072). To be noted: primary human keratinocytes with fibroblasts; actives raise or lower the signal. In short, it runs like this:
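ELISA quantifies TGF-b1 at 24 h post-dose in a primary human skin co-culture of keratinocytes and fibroblasts, with gain or loss judged against DMSO. Parallel SRB total-protein staining flags overt cytotoxicity.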

Read-out in assay [2]: C-C motif chemokine 2 (Homo sapiens) (UniProt P13500)
Briefly: BSK_KF3CT_MCP1: BioMAP Diversity Plus: KF3CT Assay for Monocyte Chemoattractant Protein 1 (MCP1/CCL2) Biomarker Activity (AID 2283073). Particulars: primary human keratinocytes with fibroblasts; actives raise or lower the signal. In short, it runs like this: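 Keratinocytes and foreskin fibroblasts were co-cultured, dosed with chemical, and sampled 24 h later. MCP-1 was quantified by ELISA, and the endpoint was analyzed with bidirectional fitting using DMSO as negative control.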

Read-out in assay [3]: Matrix Metallopeptidase 9 (MMP9), MMP9 (gene 4318)
Briefly: BSK_KF3CT_MMP9: BioMAP Diversity Plus: KF3CT Assay for Matrix Metallopeptidase 9 (MMP9) Biomarker Activity (AID 2283074).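 For AC50: MMP9 protein level quantified by ELISA in the co-culture.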 Particulars: primary human keratinocytes with fibroblasts; actives raise or lower the signal. The essentials: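 MMP-9 quantified by ELISA after 24 h chemical treatment of primary human skin keratinocyte/fibroblast co-cultures; gain or loss fitted against DMSO, with parallel SRB staining (0.1% SRB, 560 nm) for overt cytotoxicity.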

Read-out in assay [4]: urokinase plasminogen activator (uPA), PLAU (gene 5328)
Briefly: BSK_KF3CT_uPA: BioMAP Diversity Plus: KF3CT Assay for urokinase plasminogen activator (uPA) Biomarker Activity (AID 2283075). To be noted: primary human keratinocytes with fibroblasts; actives raise or lower the signal. In short, it runs like this: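 ELISA read-out of uPA 24 h after dosing human skin keratinocytes co-cultured with foreskin fibroblasts. Signal change fitted both ways relative to DMSO; sulforhodamine B on parallel cultures marks overt cytotoxicity.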

Read-out in assay [5]: CD40, CD40 (gene 958)
Briefly: BSK_LPS_CD40: BioMAP Diversity Plus: LPS Assay for CD40 Biomarker Activity (AID 2283076). To be noted: primary human HUVEC with PBMC; actives raise or lower the signal. In short, it runs like this: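 CD40 signal, measured by ELISA, is fitted in both directions relative to DMSO vehicle. The system is an LPS-driven human vascular primary co-culture of endothelial cells and PBMC, sampled 24 h after compound addition.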

Read-out in assay [6]: E-selectin (Homo sapiens) (UniProt P16581)
Briefly: BSK_LPS_Eselectin: BioMAP Diversity Plus: LPS Assay for Eselectin Biomarker Activity (AID 2283077). Particulars: primary human HUVEC with PBMC; actives raise or lower the signal. The essentials:
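Signal of E-selectin, detected by ELISA, served as the endpoint; cells were umbilical vein endothelium with PBMC, read 24 h after treatment. DMSO defined baseline, and both increases and decreases were fitted.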

Read-out in assay [7]: Interleukin-8 (IL8), CXCL8 (gene 3576)
Briefly: BSK_LPS_IL8: BioMAP Diversity Plus: LPS Assay for Interleukin-8 (IL8) Biomarker Activity (AID 2283078). To be noted: primary human HUVEC with PBMC; actives raise or lower the signal. The essentials:
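Endothelial cells and PBMC from human donors are co-cultured, treated with chemicals and LPS, then assayed for IL-8 by ELISA after 24 h. Parallel SRB staining (0.1% SRB after 10% TCA fixation, 560 nm) flags cytotoxicity.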

Assay [8] is described as follows: BSK_LPS_SRB: Viability Assessment in the BioMAP Diversity Plus: LPS Assay (AID 2283079).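 Note: total protein by sulforhodamine B absorbance as a cytotoxicity measure; measured one day after compound addition; fitted in both directions against DMSO so loss or gain of signal counts.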 Particulars: primary human HUVEC with PBMC. The essentials: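 Overt cytotoxicity was gauged by sulforhodamine B total-protein staining in a primary human vascular endothelial and mononuclear cell co-culture 24 h post-dosing. Activity was fitted in both directions relative to DMSO.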

Read-out in assay [9]: Interleukin-1 alpha (IL1a), IL1A (gene 3552)
Briefly: BSK_LPS_IL1a: BioMAP Diversity Plus: LPS Assay for Interleukin-1 alpha (IL1a) Biomarker Activity (AID 2283080). Particulars: primary human HUVEC with PBMC; actives raise or lower the signal. The essentials:
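Measured: IL-1 alpha via ELISA at 24 h in LPS-activated human umbilical vein endothelium–PBMC co-culture. Baseline: DMSO, bidirectional fitting.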

Read-out in assay [10]: Monocyte Chemoattractant Protein-1 (MCP1), CCL2 (gene 6347)
Briefly: BSK_LPS_MCP1: BioMAP Diversity Plus: LPS Assay for Monocyte Chemoattractant Protein-1 (MCP1) Biomarker Activity (AID 2283081).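 For AC50: secreted MCP-1 protein quantified by ELISA in culture supernatant.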 To be noted: primary human HUVEC with PBMC; actives raise or lower the signal. In short, it runs like this: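 LPS-stimulated HUVEC/PBMC co-culture; chemical, 24 h; MCP-1 by ELISA; bidirectional fit vs DMSO; cytotoxicity via SRB (0.1% stain, 10% TCA fix, 560 nm) in parallel wells.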

Assay [11] can be described thus: BSK_LPS_PGE2: BioMAP Diversity Plus: LPS Assay for Prostaglandin E2 (PGE2) Biomarker Activity (AID 2283082). To be noted: primary human HUVEC with PBMC; actives raise or lower the signal. The essentials: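 PGE2 release measured by ELISA in an LPS-activated co-culture of human umbilical vein endothelial cells and peripheral blood mononuclear cells, read at 24 h post-dosing. DMSO served as baseline for bidirectional curve fitting.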

Read-out in assay [12]: Macrophage colony-stimulating factor (MCSF), CSF1 (gene 1435)
Briefly: BSK_LPS_MCSF: BioMAP Diversity Plus: LPS Assay for Macrophage colony-stimulating factor (MCSF) Biomarker Activity (AID 2283083). To be noted: primary human HUVEC with PBMC; actives raise or lower the signal. The essentials: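 Compound is added to a human vascular primary co-culture of umbilical vein endothelium and blood mononuclear cells. After 24 h, M-CSF is quantified by ELISA. Signal changes are fitted in both directions against DMSO.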

Read-out in assay [13]: Tissue Factor, F3 (gene 2152)
Briefly: BSK_LPS_TissueFactor: BioMAP Diversity Plus: LPS Assay for Tissue Factor Biomarker Activity (AID 2283084). To be noted: primary human HUVEC with PBMC; actives raise or lower the signal. The essentials:
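In this co-culture system of umbilical vein endothelium with PBMC, stimulated with LPS, cell-surface CD142 is detected by ELISA at 24 h. Endpoint values derive from bidirectional fitting, DMSO serving as baseline.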

Read-out in assay [14]: Tumor necrosis factor (Homo sapiens) (UniProt P01375)
Briefly: BSK_LPS_TNFa: BioMAP Diversity Plus: LPS Assay for Tumour Necrosis Factor alpha (TNFa) Biomarker Activity (AID 2283085).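 For AC50: TNFa protein level quantified by ELISA in the co-culture.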 Particulars: primary human HUVEC with PBMC; actives raise or lower the signal. In short, it runs like this: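 TNFa was quantified by ELISA in LPS-activated co-cultures of human endothelial cells and PBMC, 24 h post-dosing. Both increases and decreases versus DMSO were fitted.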

Read-out in the next assay: CD38, CD38 (gene 952)
Briefly: BSK_SAg_CD38: BioMAP Diversity Plus: SAg Assay for CD38 Biomarker Activity (AID 2283087). Particulars: primary human HUVEC with PBMC; actives raise or lower the signal. The essentials:
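CD38 quantified by ELISA (fluorescence) in a superantigen-activated endothelial cell–PBMC co-culture at 24 h post-dose. Activity fitted in both directions relative to DMSO; parallel SRB and Alamar Blue cytotoxicity read-outs.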

Read-out in assay [15]: CD40, CD40 (gene 958)
Briefly: BSK_SAg_CD40: BioMAP Diversity Plus: SAg Assay for CD40 Biomarker Activity (AID 2283088). Particulars: primary human HUVEC with PBMC; actives raise or lower the signal. In short, it runs like this:
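Fluorescence ELISA read-out of CD40 from umbilical vein endothelium plus peripheral blood mononuclear cells, sampled 24 h after dosing. Values come from bidirectional curve fitting with DMSO as baseline.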

Read-out in the next assay: CD69, CD69 (gene 969)
Briefly: BSK_SAg_CD69: BioMAP Diversity Plus: SAg Assay for CD69 Biomarker Activity (AID 2283089).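 For AC50: cell surface CD69 protein quantified by ELISA with fluorescence detection.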 To be noted: primary human HUVEC with PBMC; actives raise or lower the signal. In short, it runs like this:
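Values derive from bidirectional fitting relative to DMSO vehicle. Cells: umbilical vein endothelium plus peripheral blood mononuclear cells, treated 24 h before fluorescent ELISA for CD69.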

Read-out in assay [16]: Monocyte Chemoattractant Protein-1 (MCP1), CCL2 (gene 6347)
Briefly: BSK_SAg_MCP1: BioMAP Diversity Plus: SAg Assay for Monocyte Chemoattractant Protein-1 (MCP1) Biomarker Activity (AID 2283090). Particulars: primary human HUVEC with PBMC; actives raise or lower the signal. In short, it runs like this:
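Values derive from bidirectional fitting of ELISA-measured MCP1 against DMSO controls. Readings were taken 24 h after dosing human vascular endothelial cells co-cultured with peripheral blood mononuclear cells under superantigen stimulation.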

Read-out in assay [17]: E-selectin (Homo sapiens) (UniProt P16581)
Briefly: BSK_SAg_Eselectin: BioMAP Diversity Plus: SAg Assay for Eselectin Biomarker Activity (AID 2283091). To be noted: primary human HUVEC with PBMC; actives raise or lower the signal. In short, it runs like this: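 Primary human endothelial cells and peripheral blood mononuclear cells were co-cultured and exposed to chemical for 24 hours. E-selectin levels were then quantified by ELISA, with bidirectional curve fitting normalised to DMSO controls.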

Activity calls are given as the source filed them. Rule for the calls: active = hit-call score of the fitted dose curve at least 0.9, where 1 is the maximum; inactive = score below 0.9.

E-selectin (Homo sapiens), sequence (P16581 whole entry, looked up): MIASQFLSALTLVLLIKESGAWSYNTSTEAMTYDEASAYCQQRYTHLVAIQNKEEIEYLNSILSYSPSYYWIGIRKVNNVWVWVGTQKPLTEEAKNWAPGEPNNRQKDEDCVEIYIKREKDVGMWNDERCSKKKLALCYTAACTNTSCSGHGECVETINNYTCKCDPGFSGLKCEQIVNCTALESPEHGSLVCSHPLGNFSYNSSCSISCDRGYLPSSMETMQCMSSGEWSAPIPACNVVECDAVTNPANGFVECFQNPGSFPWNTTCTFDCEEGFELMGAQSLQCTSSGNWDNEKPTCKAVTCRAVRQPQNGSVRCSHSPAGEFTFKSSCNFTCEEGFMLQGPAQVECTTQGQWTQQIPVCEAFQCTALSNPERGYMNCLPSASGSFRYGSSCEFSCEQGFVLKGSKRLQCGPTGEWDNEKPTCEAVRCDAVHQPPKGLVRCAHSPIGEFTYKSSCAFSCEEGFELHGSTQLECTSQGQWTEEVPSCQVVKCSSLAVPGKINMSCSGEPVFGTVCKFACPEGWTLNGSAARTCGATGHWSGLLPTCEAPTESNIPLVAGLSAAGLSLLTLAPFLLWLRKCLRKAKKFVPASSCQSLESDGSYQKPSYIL
Tumor necrosis factor (Homo sapiens), sequence (P01375 whole entry, looked up): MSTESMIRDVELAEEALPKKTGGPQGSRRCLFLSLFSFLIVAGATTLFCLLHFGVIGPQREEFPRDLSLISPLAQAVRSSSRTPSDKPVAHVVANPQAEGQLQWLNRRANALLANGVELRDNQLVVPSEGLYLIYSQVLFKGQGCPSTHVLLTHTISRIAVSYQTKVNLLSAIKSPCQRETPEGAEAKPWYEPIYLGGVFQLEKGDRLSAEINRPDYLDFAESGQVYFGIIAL

Take `CC#C[C@]1(O)CC[C@H]2[C@@H]3CCC4=CC(=O)CCC4=C3[C@@H](c3ccc(N(C)C)cc3)C[C@@]21C`: the outcome in [1], in assay [4], in assay [11], in assay [13] and in [14] was inactive. For the same molecule, the AC50 was 34.2 µM (active) in [2]; 24.1 µM (active) in [3]; 33.8 µM (active) with CD40, CD40 (gene 958) [5]; 30.5 µM (active) in assay [6]; 32.6 µM (active) in assay [7]; 27.9 µM (active) in [8]. The AC50 in [9] was 31.3 µM (active); in assay [10], 31.5 µM (active); in [12], 12.1 µM (active); with CD38, CD38 (gene 952) it was 36.6 µM (active); with CD40, CD40 (gene 958) [15], 31.2 µM (active); in the assay with CD69, CD69 (gene 969), 31.9 µM (active). In addition, the figures for the half-maximal activity concentration (AC50) in assay [16] and in assay [17] were 31.7 µM (active) and 33.4 µM (active), respectively.

In the case of `CC[C@H](C)[C@@H](C(=O)O)n1sc2ccccc2c1=O`, the outcome was “inactive” in assay [1]; “inactive” in [2]; “inactive” in [3]; “inactive” in [4]; “inactive” with CD40, CD40 (gene 958) [5]; “inactive” in assay [6]. The outcome was “inactive” in [7]; “inactive” in [8]; “inactive” in [10]; “inactive” in assay [12]; “inactive” in assay [13]; “inactive” with CD38, CD38 (gene 952). Moreover, the outcome is “inactive” in the assay with CD40, CD40 (gene 958) [15]; “inactive” in the assay with CD69, CD69 (gene 969); “inactive” in [16]; “inactive” in assay [17]. The AC50 is 25.9 µM (active) in assay [9], 32.2 µM (active) in assay [11] and 20 µM (active) in [14].

With `CC(=O)NC1(c2cccc(F)c2)CCN(CC[C@@]2(c3ccc(Cl)c(Cl)c3)CN(c3ccccc3)C(=O)CO2)CC1`, the outcome was “inactive” in assay [1]; “inactive” in assay [2]; “inactive” in the assay with CD40, CD40 (gene 958) [5]; “inactive” in assay [6]; “inactive” in assay [11]; “inactive” in [12]. The outcome in assay [13], in assay [14] and in [17] was inactive. Besides, the half-maximal activity concentration (AC50) in assay [3] was 25.8 µM (active); in [4] it was 27 µM (active); in assay [7], 4.23 µM (active); in assay [8], 12.8 µM (active); in assay [9] it was 24.9 µM (active); in [10], 16.6 µM (active). In addition, the AC50 with CD38, CD38 (gene 952) was 26.7 µM (active); with CD40, CD40 (gene 958) [15], 30.5 µM (active); with CD69, CD69 (gene 969), 25.2 µM (active); in assay [16] it was 27.5 µM (active).

The values are drawn from PubChem BioAssay (EPA / NIEHS).
